# Screening data deposited in PubChem by several laboratories.
# VHR inh abs – inhibitors of human VHR1 phosphatase (DUSP3); P51452; recombinant VHR phosphatase, pNPP absorbance; inhibition, % at 13.3 µM; 0.52% of 290,000 active; in the data active means inhibition above about 50%
# PrPC TRFRET – cell surface PrPC inhibition, primary TR-FRET screen | P04156 | TR-FRET read-out | inhibition, % at 13.8 µM | 0.43% of 370,000 active; in the data active means inhibition above about 24%; further: 0% = median of the test wells and 100% = reference compound wells
# TcdB GH inh – TcdB glycohydrolase inhibition | 0.24% of 350,000 active | AID 652162 | TcdB glycohydrolase enzymatic assay, plate reader | P18177 | inhibition, % at 9.99 µM; in the data active means inhibition above about 10%
# PrPC TRFRET cf – cell surface PrPC inhibition, TR-FRET confirmation. shares compounds with PrPC TRFRET. cell surface PrPC level. inhibition, % at 13.8 µM. 65% of 1,500 active. AID 743200; in the data active means inhibition above about 25%
# LD9 tox – LD9 cell cytotoxicity, PrPc inhibitor counter-screen. shares compounds with PrPC TRFRET. inhibition, % at 13.8 µM. 29% of 1,500 active. LD9 cells cytotoxicity, luminescence viability; in the data active means inhibition above about 9.5%
# The depositor's hits bear a star; x = not tested or not shown. An excerpt weighted towards active compounds, which were near 0.82% of everything screened.
SMILES,VHR inh abs,PrPC TRFRET,TcdB GH inh,PrPC TRFRET cf,LD9 tox
COCc1cn(CC[C@@H]2CC[C@@H](NC(=O)c3ccccc3)[C@@H](CO)O2)nn1,x,x,-0.3,x,x
Cc1ccc(C2=NS(=O)(=O)N(C)C(C(=O)NC(C)c3ccccc3)=C2)cc1 (configuration not stated),33.1,-5.8,1.7,x,x
COc1ccc(N(C)S(=O)(=O)c2cccc(C(=O)NC3CCCC3)c2)cc1,16.5,13.7,1.8,x,x
CC(C)NC(=O)N[C@H]1CC[C@H](CC(=O)NCCN2CCCC2)O[C@@H]1CO,x,x,-1.6,x,x
Cc1ccc(S(=O)(=O)N(C)C[C@H]2OCCCC[C@@H](C)Oc3ccc(NS(=O)(=O)c4ccc(Cl)cc4)cc3C(=O)N([C@@H](C)CO)C[C@@H]2C)cc1,x,x,-1.1,x,x
Nc1ccc2nc(CCCCCCc3nc4ccc(N)cc4[nH]3)[nH]c2c1,38.3,1.5,9.1,x,x
CCCNC(=O)c1cc(Cl)c(NC(=O)C2=C(C)OCCS2)cc1OC,56.9*,26.2*,1.2,31.9*,-2.2
COc1ccc(NC(=O)Nc2ccc3c(c2)C(=O)N([C@H](C)CO)C[C@@H](C)[C@H](CN(C)Cc2ccc4c(c2)OCO4)OCCCC[C@H](C)O3)cc1,x,x,-0.6,x,x
N#Cc1c(NCCN)nc(-c2ccco2)c2c1CCCC2,19.6,5.6,x,x,x
Cc1cnc(NC(=O)c2cc3c(s2)CCCC3)s1,30.5,8.5,x,x,x
CCCNC(=O)N(C)C[C@@H]1Oc2cc(C3=CCCCC3)ccc2S(=O)(=O)N([C@@H](C)CO)C[C@@H]1C,x,x,-0.5,x,x
CCOc1ccc(NC(=O)CCSc2ccc3ccccc3n2)cc1,11.9,61.9*,-7.5,60.2*,2.8
COCC(=O)N(C)C[C@@H]1Oc2cc(-c3cccnc3)ccc2S(=O)(=O)N([C@@H](C)CO)C[C@H]1C,x,x,-0.3,x,x
CN(C)Cc1cn(CC[C@@H]2CC[C@H](NS(=O)(=O)c3ccc(-c4ccccc4)cc3)[C@@H](CO)O2)nn1,x,x,-0.5,x,x
CCc1cc2ccccc2nc1SCC(=O)Nc1cc(OC)c(OC)cc1C(=O)O,13.3,39.6*,x,4.7,-4.4
CCn1cc(Cl)c(C(=O)Nc2ccccc2C(N)=O)n1,12.3,54.2*,0.4,11.0,-4.9
COC(=O)Cc1c(C)c2ccc(OCC(C)=O)c(C)c2oc1=O,15.6,6.8,x,x,x
CCN(CC)C(=O)Cn1cc(C(=O)C(=O)N2CCc3ccccc32)c2ccccc21,11.9,53.4*,0.2,13.3,-2.1
Cc1ccc(NS(=O)(=O)c2cc(C(=O)NCc3ccccn3)ccc2Cl)cc1C,44.7,47.0*,x,59.9*,6.4
O=[N+]([O-])c1ccc(N2CCOCC2)c2cccnc12,11.5,-20.2,-1.5,x,x
CC=Cc1ccc2n(c1=O)C[C@H]1[C@H](CO)[C@@H](C(=O)NCCC)[C@@H]2N1Cc1nccs1 (mixture of isomers),x,x,-0.4,x,x
CC(=O)Nc1ccc(NC(=O)c2nc(S(=O)(=O)Cc3ccccc3)ncc2Cl)cc1,16.5,65.1*,2.0,-5.3,78.2*
O=C(Nc1cc(S(=O)(=O)Nc2ccc(Cl)cc2)ccc1O)c1ccc(S(=O)(=O)N2CCCCCC2)cc1,-7.1,4.0,2.2,x,x
Cc1cc(SCCC(=O)O)nc2c(C)cccc12,-8.1,70.9*,x,68.6*,3.6
Cc1cc(Br)cn2c(Cc3ccsc3)c(-c3ccco3)nc12,x,30.1*,1.1,43.5*,-3.2
SMILES,VHR inh abs,PrPC TRFRET,TcdB GH inh,PrPC TRFRET cf,LD9 tox
Cc1nc(C)c(C(=O)N(c2ccc(F)cc2)C(C(=O)NCC2CCCO2)c2ccccc2)s1 (configuration not stated),1.1,0.6,1.3,x,x
COc1cccc2sc(Nc3nnc(-c4ccc(F)cc4)o3)nc12,-6.1,26.5*,-1.4,33.5*,-3.5
Cn1cnc(S(=O)(=O)N2CCCCN3[C@@H](CO)[C@@H](c4ccc(C#CC5CC5)cc4)[C@@H]3C2)c1,x,x,-1.8,x,x
CN(C)C(=O)C[C@@H]1C=C[C@@H](NC(=O)C2CCOCC2)[C@H](CO)O1,x,x,-0.3,x,x
O=C(Nc1ccc2ccccc2c1)c1cnccn1,10.8,-24.1,x,x,x
CC(C)CCCCCCCCCCCCC(=O)NCC(=O)NC1C(C)OC(Nc2ncnc3nc[nH]c23)C(O)C1O (configuration not stated),x,24.7*,-0.9,79.3*,32.6*
C[C@@H]1CN([C@H](C)CO)C(=O)c2cc(C#Cc3ccccc3F)cnc2O[C@@H]1CN(C)C(=O)C1CCCCC1,x,x,0.9,x,x
Brc1cc(Br)c2nc3c(cc2c1)CCC3,5.2,26.3*,0.8,71.0*,0.9
O=C(CSc1ccc2ccccc2n1)N/N=C/c1ccc(O)cc1,19.3,24.9*,4.9,22.7,1.2
O=C(C[C@@H]1CC[C@H](NC(=O)c2ccncc2)[C@@H](CO)O1)NCC1CCCCC1,x,x,-1.8,x,x
COc1cc(NC(=O)CSc2nc3ccccc3cc2C)c(C(=O)O)cc1OC,-1.6,10.5,x,x,x
